According to PubChem BioAssay AID893 (National Center for Advancing Translational Sciences (NCATS), 2007):
Where “and” joins values, the source holds several entries; their conditions need not be identical. Equal entries are not always repeated. In all, about 75,000 compounds went through this assay and about 5,700 (7.6%) were called active. About 7% were inconclusive and are not listed. Calls follow the shape of the dose curve; as a rule, active = well fitted inhibition curve with a large enough effect; inconclusive = small, poorly fitted or top-dose-only effect; inactive = no such curve, though single readings can be large or run the other way. This excerpt belongs to a sample that is enriched for actives.

These compounds were tested against 3-hydroxyacyl-CoA dehydrogenase type-2 (Homo sapiens) (UniProt Q99714) (assay: qHTS Assay for Inhibitors of HSD17B4, hydroxysteroid (17-beta) dehydrogenase 4). Settings: recombinant HSD17B10, NADH fluorescence kinetic; series mostly up to 57.1 µM.
Description: Assay Overview: NIH Molecular Libraries Screening Centers Network [MLSCN] NIH Chemical Genomics Center [NCGC] Structural Genomics Consortium [SGC] Grant number: None HADH2: Hydroxyacyl-Coenzyme A dehydrogenase, type II, was supplied by researchers at the Structural Genomics Consortium, Oxford University lab (PI Udo Oppermann). The mitochondrial enzyme 17-hydroxysteroid dehydrogenase type 10 (HSD17-10) previously classified as type II hydroxyacyl-CoA dehydrogenase (HADH2) catalyzes the NAD+ dependent oxidation of a variety of substrates including acyl-CoAs, androgens and neurosteroids as well as bile acids(Shafqat N, Marschall HU, Filling C, et al. Biochemical Journal. 2003;376(Pt 1):49-60). […] The enzyme was produced by E.coli fermentation as His-tagged recombinant for the purpose of X-ray structure determination, and had been mass-spectrometry characterized. Inhibition of HADH2 activity was screened by utilizing beta-hydroxybutyryl coenzyme A as an electron donor and NAD+ as an electron acceptor/cofactor. An increase in the fluorescence intensity due to conversion of NAD+ to NADH was used to measure the enzyme activity.
Assay Protocol: Buffer: 100 mM Tris-HCl pH 9.0, containing 0.01 % Tween-20. Reagents/Controls: Buffer in columns 3 and 4 as negative control (no enzyme). Substrate/cofactor solution: 1 mM NAD+ and 90 uM beta-hydroxybutyryl coenzyme A (Sigma-Aldrich, St. Louis, MO) final concentrations dispensed throughout the plate. Enzyme: 20 nM HADH2 final concentration in columns 1, 2, 5-48. Column 1 is neutral (100% activity). Column 2 contained titration of apomorphine (Sigma-Aldrich, A 4393, PubChem CID 2215, top concentration 500 uM, then 1:2 dilution in duplicate) Assay Steps: Three uL of enzyme were dispensed to 1536-well Greiner black solid bottom plates. Compounds and controls (23 nL) were transferred via Kalypsys PinTool. The plates were incubated for 15 min at room temperature, and then 1 uL of substrate/cofactor solution was added to start the reaction. The plates were immediately transferred to and read every 30 seconds for 4 min on ViewLux High-throughput CCD imager (Perkin-Elmer) using 360 nm excitation and 450 nm emission fluorescence protocol. The fluorescence intensity difference between the last and the first time points was used to compute reaction progress.
% is scaled to controls: 0 for no effect and ±100 for the full control effect; potency is read from the fitted curve at half-maximal effect.
Also: nearly all actives have a fitted effect of over 70% in size.

Potency, inactive:
CCOC(=O)CN(C(=O)CN1CCOCC1)c1ccc(Br)cc1
Cc1ccccc1NC(=O)c1ccccc1
Fc1cccc(/C=N\N=C/c2cccc(F)c2)c1
Cc1ncn(C23CC4CC(CC(O)(C4)C2)C3)n1
COc1ccc(C2CC(=O)C=C(NCC3CCCO3)C2)cc1 (configuration not stated)
COC(=O)[C@@H]1C[C@H]2CC[C@H](O)C[C@H]2N1Cc1ccc(N2CCN(C)CC2)cc1
CC(C)(O/N=C(\C(=O)N[C@@H]1C(=O)N2C(C(=O)[O-])=C(C[n+]3ccccc3)CS[C@@H]12)c1csc(N)n1)C(=O)O
Cc1ccc(C(=O)N2CCCCCC2)cc1Br
CCOC(=O)c1c(NC(=O)c2cccs2)sc(C)c1C
CCCCOc1ccc(NC(=O)CSCC(=O)OCC)cc1
CCCC(C(=O)N1CCOCC1)N1C(=O)C2C3C=CC(C3)C2C1=O (configuration not stated)
Cc1ccc2cc(C#N)c(SCC(=O)NCC3CCCO3)nc2c1C (configuration not stated)
O=c1c(CCc2ccccc2)nc2cncnc2n1C1CC1
COC(=O)[C@@]1(Cc2ccc(OC)cc2)[C@H]2c3cc(C(=O)N4CCCC4)n(Cc4ccc(C(F)(F)F)nc4)c3C[C@H]2CN1C(=O)c1ccccc1
Cc1onc(-c2ccccc2Cl)c1C(=O)NCCn1ccc2ccccc21
CN1CCCC1CCO[C@@](C)(c1ccccc1)c1ccc(Cl)cc1 (some centres not stated)
CCS(=O)(=O)N(C)[C@@H]1c2cc(C#N)ccc2OC(C)(C)[C@H]1O
COC(=O)CCCCCN1C(=O)NC(c2ccc(-c3ccccc3)cc2)C(C(=O)OCc2ccccc2)=C1C (configuration not stated)
CCCOc1ccc(C2c3c(oc4cc(C)c(C)cc4c3=O)C(=O)N2CCCN2CCOCC2)cc1 (configuration not stated)
CCOc1ccc2nc(N3CCCN(C(=O)Nc4ccccc4C)CC3)c(C#N)cc2c1
COc1ccc(OC)c(C(=O)c2coc3ccc(O)c(CN4CCOCC4)c23)c1
O=C(CS(=O)(=O)Cc1ccccc1)NCC1CCCO1 (configuration not stated)
OCCN1CCN(CC/C=C2\c3ccccc3Sc3ccc(C(F)(F)F)cc32)CC1
O=c1c(-c2ccc(F)cc2)nc2cnc(N3CCNCC3)nc2n1Cc1cccs1
CC(C)NC(=O)N1CC[C@@]2(CCCN(C(=O)c3ccco3)C2)C1
Cc1c(C(=O)OCc2cc(=O)n3cc(Br)ccc3n2)oc2ccccc12
CC1CCCN(Cc2nc3c(c(=O)n(C)c(=O)n3C)n2CC(=O)c2ccccc2)C1 (configuration not stated)
CCOC(=O)c1c(NC(=O)CCC(=O)NCc2ccco2)sc2c1CCCC2
CC1=C(/C=C/C(C)=C/C=C/C(C)=C/C=C/C=C(C)/C=C/C=C(C)/C=C/C2=C(C)CCCC2(C)C)C(C)(C)CCC1
COc1ccc(C(CC(=O)O)NC(=O)Cc2ccccc2)cc1 (configuration not stated)
CCN1C(=O)c2cccc3c(N)ccc1c23
C[C@@H](Nc1nc(-c2ccccc2)nc2c1oc1ccccc12)C(=O)O
CCN(CC)S(=O)(=O)c1cc(C(=O)Nc2ccccn2)ccc1C
CCN(CC(=O)NCc1cccs1)c1nnnn1-c1ccccc1
CCOC(=O)c1cn(CC(=O)Nc2ccc(C(C)C)cc2)nn1
COC(=O)Cc1nc2ccccc2[nH]1
CCC(=O)Nc1ccc2c(c1)nc(CCN1CCN(C)CC1)n2C
COc1ccc(C(=O)Nc2ccc3c(c2)OCO3)cc1OC
COc1cc(C2C(C(=O)Nc3ccc(F)cc3)=C(C)Nc3nc(CCCO)nn32)cc(OC)c1OC (configuration not stated)
Cc1cc(C)c2cc(CN(Cc3cccs3)Cc3nnnn3CC3CCCO3)c(=O)[nH]c2c1 (configuration not stated)
CCN(Cc1cc2cc(C)ccc2[nH]c1=O)S(=O)(=O)c1ccccc1
COc1cccc(N2CC(C(=O)Nc3c(C)cccc3C)CC2=O)c1 (configuration not stated)
CCn1c(SCC(=O)NCC2CCCO2)nc2cc(S(=O)(=O)N3CCCCC3)ccc21 (configuration not stated)
O=c1[nH]nc(Cc2ccccn2)c2ccccc12
COc1ccc(Cl)cc1S(=O)(=O)N1CCN(CC(=O)C(C)(C)C)CC1
COc1cccc(NC(=O)Nc2nnc(N3CCCCC3C)s2)c1 (configuration not stated)
CC(C)OC(=O)CN1C(=O)c2ccccc2C1=O
COc1ccc(F)cc1S(=O)(=O)Nc1ccc2c(c1)OCO2
CSc1nnc(-c2ccncc2)n1CCCN1CCCC1=O
COc1ccc(C)cc1-n1nnnc1SCC(=O)c1cc(C)n(Cc2ccco2)c1C
Cc1noc(NS(=O)(=O)c2ccc(NC(=O)C34CCC(CC3)C4)cc2)c1C
Cn1c(=O)c2c(nc(CN3CCOCC3)n2Cc2ccccc2)n(C)c1=O
O=c1cnc2cnc(Nc3ccccc3)nc2n1Cc1ccc(F)cc1
COC(C)(C)[C@]12CC(O)(C(C)C)ON1[C@H]1CCCCC1N2O (some centres not stated)
c1nnc2c3c4c(sc3ncn12)CCC4
O=C(Cn1nc(Cc2cccnc2)c2ccccc2c1=O)NCC1CCCO1 (configuration not stated)
O=C(c1c(Cl)nc2sccn12)N1CCCc2ccccc21
Cn1c2c(c(=O)n(C)c1=O)C1c3ccccc3OCC1C(C)(C)O2 (configuration not stated)
COc1cc(C2C(C(=O)Nc3ccccc3OC)=C(C)Nc3ncnn32)ccc1O (configuration not stated)
COc1ccccc1N1CCN(C(=O)c2cc3c(-c4ccc(Cl)cc4)nn(C)c3s2)CC1
O=c1c2[nH]c3ccc(Cl)cc3c2ncn1Cc1ccccn1
COc1ccccc1CNc1ccnc(-c2c(C)noc2C)n1
COc1cccc(C2/C(=C(/O)c3ccncc3)C(=O)C(=O)N2CCCN(C)C)c1 (configuration not stated)
O=C(Nc1ncc2c(n1)CC(c1ccco1)CC2=O)c1ccc(Cl)cc1 (configuration not stated)
O=C(COc1ccc2oc3c(c2c1)CCCC3)Nc1ccccn1
COc1ccc(CCN=C2SCC(=O)N2C)cc1OC
COC(=O)c1ccc(S(=O)(=O)c2ccc(C(=O)OC)s2)s1
Cc1ccc(C)c(S(=O)(=O)n2cnc3ccccc32)c1
COC(=O)c1ccc(NC(=O)CSc2nnc(-c3ccncc3)n2C)cc1
Cc1cc(NC(=O)COC(=O)c2ccc(F)c(S(=O)(=O)N3CCOCC3)c2)no1
O=C(C(Cc1ccccc1)n1cccc1)N1CCN(C2CCCCC2)CC1 (configuration not stated)
Cc1nc2ccccc2c2oc(C(=O)NCCCN3CCC(C)CC3)cc12
Cc1noc(/C=C/N(C)C)c1S(=O)(=O)N1CCCC(C(=O)NCc2ccco2)C1 (configuration not stated)
COC(=O)c1ccc(NC(=O)CSc2nnc(Cc3cccn3C)n2-c2ccc(F)cc2)cc1
O=C1C(c2ccccn2)=[N+]([O-])c2ccccc21
O=C(c1cccc(S(=O)(=O)N2CCOCC2)c1)N1CCOCC1
Cc1ccc(S(=O)(=O)N2CCC(C(=O)N[C@@H](C)C(=O)NCc3ccccc3)CC2)cc1

Potency, active:
COc1c(C)c2c(c(O)c1C/C=C(\C)CCC(=O)O)C(=O)OC2 12.6 µM and 25.1 µM
c1ccc(-c2cc(-c3nnc4sc(-c5ccccn5)nn34)[nH]n2)cc1 31.6 µM
CCOc1cc(C2C(C(=O)OC)=CN(C3CCCC3)C=C2C(=O)OC)cc(Br)c1O 25.1 µM
CC(C)(C)OC(=O)c1c(N)n(CCCN2CCCC2=O)c2nc3ccccc3nc12 25.1 µM
Cc1ccnc(SCCn2c(N(C)Cc3ccccc3)nc3c2c(=O)n(C)c(=O)n3C)n1 31.6 µM
CCCOc1ccc2c3c(c(=O)oc2c1OCCC)CCC3 12.6 µM
Cc1cc(C)c2c(n1)nn1c(N3CCN(c4cccc(Cl)c4)CC3)cc(C)nc21 3.16 µM
COc1ccc(Cn2cccc(NC(=O)Nc3ccc(C#N)cc3)c2=O)cc1 15.8 µM
COCCNC(=O)C(c1ccc(C)o1)N(Cc1cccs1)C(=O)c1snc(C(N)=O)c1N (configuration not stated) 25.1 µM
N[C@H](C(=O)O)c1ccc(C(=O)O)c(O)c1 39.8 µM
CCN1CCCC1CNc1ncnc2c1[nH]c1ccc(F)cc12 (configuration not stated) 31.6 µM
CC(=O)Nc1ccc(-c2cn3cccnc3n2)cc1 10 µM
O=C(NCc1ccc(Cl)cc1)c1cc2c(nc3sccn32)s1 20 µM
CCc1nc(Nc2ccc3nccnc3c2)c2oc3ccccc3c2n1 12.6 µM
CN1C(=O)c2ccc(NC(=O)C3CCCCC3)cc2C1=O 25.1 µM
Cc1ccc2c(c1)c1ncn(CCC3=CCCCC3)c(=O)c1n2C 31.6 µM
COc1cc2c(cc1NC(=O)CN1CCN(S(=O)(=O)c3ccc(F)cc3)CC1)oc1ccccc12 3.16 µM
N#Cc1cccc(-c2nc3cnc(N4CCNCC4)nc3n(C3CC3)c2=O)c1 3.98 µM
Cc1cccn2c(=O)c3cc(C(=O)NCc4ccccn4)n(C)c3nc12 3.16 µM
Cc1cc2nc3c(=O)[nH]c(=O)nc-3n(C[C@H](O)[C@H](O)[C@H](O)CO)c2cc1C 15.8 µM

Activity change, negative = inhibition, inactive:
CO[C@H]1COC(=O)[C@@H](C)NC(=O)C/C=C\[C@@H](C)[C@H](OC)COC(=O)C/C=C\[C@@H]1C -0.943% [at 11.4 µM]
COC(=O)[C@@H]1CC[C@H](C)[C@@H](c2ccc(C)cc2)N1C(=O)c1ccc(/C=N\O[C@@H](C)c2cn([C@H](CO)Cc3ccccc3)nn2)cc1 -0.702% [at 11.4 µM] and -3.31% [at 11.4 µM]
Cc1cc(C)c2nc3c(c([C@H](O)[C@@H]4CCCCN4)c2c1)CC/C3=C/c1ccc(Cl)cc1 9.81% [at 11.4 µM]
Cc1ccc(S(=O)(=O)NC(=O)NN2C[C@H]3CCC[C@@H]3C2)cc1 0.302% [at 25.6 µM]
C#CCC(C(=O)OC)(C(=O)OC)C(C[N+](=O)[O-])c1ccccc1 (configuration not stated) -8.6% [at 11.4 µM]
